According to PubChem BioAssay (NCI):
Compounds without any hit were thinned out: in the full panel of roughly 83,000, 20% have a hit.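 Negative percent growth values reflect cell death: -40 means 40% of the cells present at the start died, and -100 means all died.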 Activity calls are given as the source filed them. Rule for the calls: active = growth percent below 10; inactive = the rest.

System: HL-60(TB) leukemia
Experiment: NCI-60 one-dose screen, 48 h (100 = growth as untreated, 0 = no growth, -100 = all killed)
Conditions: 10 µM unless noted

SMILES	growth
N=C(N)c1ccc(-c2ccc(-c3ccco3)o2)cc1F	-17.1% (active)
COc1ccc(C2=Nc3c(C)nn(-c4ccccc4)c3NC(c3ccc(Oc4ccnc5cc(Cl)ccc45)c(OC)c3)C2)cc1 (stereo not given)	90.8% (inactive)
O=C(Nc1cc(Cl)cc2c1-c1ccc(Cl)cc1C2O)C(Cl)Cl (stereo not given)	76.2% (inactive)
CC(=O)Nc1ccc(-n2cnc3cc(-c4ccc(OCCN5CCCCC5)cc4)ccc32)cc1	98.3% (inactive)
Nc1nc(-c2cccc(Br)c2)cc(-c2cc3ccccc3oc2=O)n1	100% (inactive)
O=C1c2ccccc2C(=O)C1c1ccc(Br)cc1	105% (inactive)
COc1cccc(-c2nc3sccn3c2-c2ccnc(NCCNC(=O)c3ccccc3)n2)c1	94.2% (inactive)
CCSc1ccc(C2C(Br)C(=O)N2c2cc(OC)c(OC)c(OC)c2)cc1 (stereo not given)	-9.14% (active)
COc1ccc2c(c1)c(-c1noc(C(=O)c3cn(C)c4ncc(Br)cc34)n1)cn2C	98.2% (inactive)
CC1=NC(c2ccc(Cl)cc2)C2=C(N1)/C(=C/c1ccc(Cl)cc1)CCC2 (stereo not given)	85.8% (inactive)
CCOCCc1c(O)nc(SC)[nH]c1=O	93.3% (inactive)
COc1ccc(-c2cc(-c3ccc(Cl)cc3)nc(SCCCCCCC(=O)NO)n2)cc1	-18.2% (active)
N#Cc1c(NC(=O)NCc2ccccc2)sc2c1CCCCC2	-8.46% (active)
CCCS(=O)(=O)Nc1ccc(F)c(C(=O)c2c[nH]c3ncc(-c4ccc(OCCCC5CCCCN5)nc4)cc23)c1F (stereo not given)	97.4% (inactive)
CN([N-]C(=O)CC(=O)[N-]N(C)C(=S)c1ccccc1)C(=S)c1ccccc1.[Cu+2]	-15.6% (active)
CCOC(=O)C1=C(c2ccccc2)NC(=O)NC1CN1C(=O)c2ccccc2C1=O (stereo not given)	57.4% (inactive)
CN1CC(c2ccccc2)C(C(=O)c2ccc(Br)cc2)C12C(=O)Nc1ccccc12 (stereo not given)	99.8% (inactive)
Oc1ccc(Cl)cc1Cc1cc(Cl)cc(Cl)c1O	-11.1% (active)
CCCCCOC(=O)Nc1nc(=O)n(C2O[C@H](C)[C@@H](O)[C@H]2O)cc1F (stereo not given in full)	92.8% (inactive)
Cc1cc(N2CCN(CC(=O)Nc3ccc4c(ccn4C)c3)CC2)nc(N2CCCCCC2)n1	74.7% (inactive)
O=[N+]([O-])c1ccc(OCCCOc2ccccc2)cc1	95.5% (inactive)
COc1ccc(-c2c(N)n[nH]c2-c2cc(OC)c(OC)c(OC)c2)cc1	15.3% (inactive)

SMILES	growth
CCOc1ccc(-c2nc3ccc(-c4nc5ccc(N6CCN(C)CC6)cc5[nH]4)cc3[nH]2)cc1OCC	24.8% (inactive)
O=C(CSc1nnc(Cc2ccccc2Nc2c(Cl)cccc2Cl)n1-c1ccccc1)N1N=C(c2ccc3ccccc3c2)CC1c1ccc(Cl)cc1 (stereo not given)	98% (inactive)
CC1(C)N=C(N)N=C(N)N1c1ccc(OCC(=O)Nc2ccccc2)c(Cl)c1	13.8% (inactive)
CC(C)=NNC(N)=S	84.7% (inactive)
O=C(N=c1oc2ccccc2cc1-c1cc2ccccc2[nH]1)Nc1ccc(Cl)cc1	78.6% (inactive)
CCOC(=O)c1cc(N)nc2ccccc12	104% (inactive)
COc1ccc(C(C#N)=C2C=CC(=NO)C=C2)cc1	52.4% (inactive)
COc1cc(/C=C/C(=O)c2nc3cc(F)ccc3nc2C)cc(OC)c1OC	-45.6% (active)
COc1cc2c(c(OC)c1OC)-c1ccc(NNC(N)=S)c(=O)cc1[C@@H](NC(C)=O)CC2	-13.9% (active)
CC(=O)[C@@]1(O)[C@H](C)C[C@H]2[C@@H]3C=C(C)C4=Cc5c(cnn5-c5ccccc5)C[C@]4(C)[C@H]3[C@@H](O)C[C@@]21C	-16% (active)
COc1ccc(/C=N/Nc2cc(=O)[nH]c3ccc(Cl)cc23)cc1	45.3% (inactive)
COc1cc(CNC(=O)CCCC/C=C/C(C)C)ccc1OCc1cn(-c2ccc([N+](=O)[O-])cc2)nn1	81% (inactive)
O=C(NCCNC(=O)c1ccc(F)cc1)Nc1ccc(-n2cc(-c3ccncc3)c(-c3ccc(Cl)c(O)c3)n2)cc1	-14.1% (active)
COc1c(O)c(O)cc2c3c(oc12)CC(c1ccc2c(c1)OCO2)CC3=O (stereo not given)	61.1% (inactive)
COc1nc2c(cc1S(=O)(=O)c1ccccc1)CCc1c-2cnn1-c1ccccc1	58.7% (inactive)
O=C(O)c1ccc(NC(=O)c2ccc(Nc3ccnc(C(F)(F)F)c3)cc2)cc1	97.4% (inactive)
COc1ccc(C/C(C)=C(\c2ccc(Cl)cc2)c2ccc(OCCN3CCCC3)cc2)cc1	76.9% (inactive)
N#CC1C(=O)NC(c2ccccc2[N+](=O)[O-])c2sc3c(F)cccc3c21 (stereo not given)	82.3% (inactive)
O=C1/C(=C(/c2ccccc2)N2CCOCC2)Cc2ccccc21	27.5% (inactive)
Cc1cccc2c3c(sc12)C(c1ccc(F)cc1)C(C#N)=C(N)O3 (stereo not given)	-21.8% (active)
Fc1ccc(Oc2ccc(Nc3ncnc4onc(-c5ccccc5)c34)cc2)cc1	86.9% (inactive)
c1cc[n+](Cc2ccnc3ccccc23)cc1	84.7% (inactive)

SMILES	growth
C#Cc1cccc(Nc2ncnc3cc(OCCOC)c(OCCOC)cc23)c1	49.2% (inactive)
CCOC(=O)c1ccc(N(CCC(=O)O)C(C)=O)cc1	117% (inactive)
Cc1nccc2c3ccc(OCc4cn(-c5ccc(Cl)cc5)nn4)cc3n(CC(C)C)c12	-49.4% (active)
O=C1Nc2cc(Cl)ccc2/C1=C\c1c(-c2ccc(F)cc2)nc2ccccn12	-46% (active)
CN(C)CCN1C(=O)c2cccc3cc(N)cc(c23)C1=O	1.68% (active)
CCCCCCCCc1cc(Cl)c(O)c(Cl)c1	101% (inactive)
C[C@]12CC[C@@H]3c4ccc(O)cc4CC[C@H]3[C@@H]1CC[C@@H]2NS(=O)(=O)c1ccc(C(F)(F)F)cc1	19.5% (inactive)
CC(C)C1=C[C@@]23CC[C@@H]4[C@](C)(CCC[C@@]4(C)C(=O)OCC#CCN4CCCC4)[C@H]2C[C@@H]1[C@H]1C(=O)OC(=O)[C@H]13	95.7% (inactive)
CCO/C=C1\SC(=S)N(c2cccc(C)c2)C1=O	99% (inactive)
C=CCN=C(N)SCCCCCCSC(N)=NCC=C	75.8% (inactive)
O=C(CBr)c1ccc(OC(=O)c2ccccc2)cc1	95.5% (inactive)
S=C(NCc1ccccc1)NCc1ccccc1	84.7% (inactive)
COc1cc(/C=C/CO)cc(OC)c1O[C@@H]1O[C@H](CO)[C@@H](O)[C@H](O)[C@H]1O	85.9% (inactive)
C=C(C)[C@@H]1CC[C@]2(C)[C@H](CC[C@@H]3[C@H]4[C@H]5OC[C@@]4(CCC5(C)C)CC[C@]32C)[C@@]1(C)CCCN	-4.66% (active)
COc1ccc(-c2csc(-c3cc(Cl)cc(Cl)c3Cl)n2)cc1	93.6% (inactive)
COc1ccc2c(c1)c(CC(=O)[Se]C)c(C)n2C(=O)c1ccc(Cl)cc1	-38.9% (active)
C=C(NC(=O)[C@H](C(C)C)N(C)c1cccc2[nH]ccc12)C(=O)OC	109% (inactive)
COc1ccc(-c2nc3ccccn3c2-c2nnc(-c3cc(OC)c(OC)c(OC)c3)o2)cc1	85.6% (inactive)
O=C1C=C(O)c2ccccc2C1=O.[Ag]	96% (inactive)
Nc1c(C(=O)Nc2ccccc2)sc2nc3c(cc12)CCCC3	15.5% (inactive)
Cc1noc(C)c1CSc1ccccc1C(=O)N1CCN(c2cccc(C(F)(F)F)c2)CC1	74.4% (inactive)
Clc1ccc(-c2cc(-c3ccccc3)nc(NCCNc3ccnc4cc(Cl)ccc34)n2)cc1	-31.9% (active)

SMILES	growth
C=CCn1c(SCC(=O)Nc2ccc(C(=O)/C=C/c3ccc(OC)cc3)cc2)nnc1-c1ccccc1	88.5% (inactive)
O=C1Nc2ccccc2/C1=C/c1cn(CC(O)Cn2cc(/C=C3\C(=O)Nc4ccccc43)c3ccccc32)c2ccccc12 (stereo not given)	-10.2% (active)
C=CCC(OC(C)=O)c1ccc(C(C)C)cc1 (stereo not given)	83.1% (inactive)
Brc1ccc(-c2nc3ccccc3s2)cc1	99.6% (inactive)
CC(=O)[C@@H]1CC[C@]2(C(N)=O)CC[C@]3(C)[C@H](CC[C@@H]4[C@@]5(C)CCCNC(C)(C)[C@@H]5CC[C@]43C)[C@@H]12	91% (inactive)
Cc1c(C)c2c(c(C)c1NC(=O)/C=C\C(=O)O)CCC(C)(CCCC(C)CCCC(C)CCCC(C)C)O2 (stereo not given)	37.3% (inactive)
COc1ccc(Cn2cc3c(c2)-c2oncc2CC3)cc1OC	2.83% (active)
O=C(Nc1cccc(-n2cc(-c3ccncc3)c(-c3ccc(O)c(Cl)c3)n2)c1)c1cccc(C(F)(F)F)c1	13.3% (inactive)
CC[N+](C)(CC)CCO	96.9% (inactive)
N#Cc1c(-c2ccc(Cl)cc2)cc(-c2cc(O)ccc2O)nc1N	68.2% (inactive)
O=C(Nc1cccc(-n2cc(-c3ccncc3)c(-c3cc(O)cc(Cl)c3)n2)c1)c1ccc(N2CCOCC2)c(C(F)(F)F)c1	-46.4% (active)
CC(=O)Nc1nc2c(c(N)c1C#N)C(c1cccc(Cl)c1)C1=C(CCCC1=O)N2c1sc2c(c1C#N)CCCC2 (stereo not given)	5.89% (active)
C#CCOC(=O)Nc1ccccc1	99.7% (inactive)
CCCCOc1nc2c(C)cccc2cc1C1CNC(=O)c2ccccc2N1 (stereo not given)	26.2% (inactive)
C=C(C)[C@@H]1C[C@@H]2Cc3cc(Cl)ccc3N1O2	-8.6% (active)
COc1cc(/C=N/NC(=O)c2cnn3c2NC(c2ccccc2)C3)ccc1OCc1ccccc1 (stereo not given)	-0.0884% (active)
CCc1nn2c(-c3ccccc3)c(-c3cc(OC)c(OC)c(OC)c3)nc2s1	68% (inactive)
N#Cc1c(NC(=O)c2ccc(Br)cc2)sc2c1CCCC2	14.1% (inactive)
c1ccc(Nc2cc(-c3cccnc3)[nH]n2)cc1	89.3% (inactive)
